From PubChem BioAssay
A selection: hits, their analogues and other compounds. The true share with any hit is near 17%.
HT1080 IDH1KD tx: HT-1080 IDH1 knockdown cell toxicity (counter line) | HT-1080 IDH1 knockdown viability, ATP luminescence, 48 h | Potency, µM (titrated, usually from 46.1 µM), most hits filed as cytotoxic | hit rate 2% among 360,000 | AID 686971
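Using the IDH1-knockdown HT-1080 line run in the same batch and compound series as the NT line, viability after 48 h at 37 °C was determined by CellTiter-Glo luminescence and expressed as % activity.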
DT40 TDP1 no CPT: qHTS for Inhibitors of human tyrosyl-DNA phosphodiesterase 1 (TDP1): qHTS in cells in absence of CPT; Potency, µM (highest dose often 46.2 µM), usual class: inhibitors; DT40 Tdp1-/- hTDP1 cells, no CPT, ATP luminescence, 48 h; AID 686978, 2013; hit rate 15% among 420,000; also: nearly all actives have a fitted effect of over 55% in size
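Seeded 400 DT40-hTDP1 cells/well (vehicle DMSO, no 20 nM CPT); pinned compounds; ≥48 hr at 37 °C; CellTiter-Glo luminescence as viability measure.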
HT1080-NT tox: kills 2HG-producing HT-1080-NT fibrosarcoma cells. AID 686970. hit rate 1.6% among 360,000. Potency, µM (top dose mostly 46.1 µM), most hits filed as cytotoxic. HT-1080-NT fibrosarcoma viability, CellTiter-Glo ATP luminescence, 48 h;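 also: NT is the 2HG producing partner of a matched IDH1 knockdown line; nearly all actives have a fitted effect of over 55% in size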
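Toxicity toward the 2HG-producing NT line was scored as %Activity, normalised to DMSO and no-cell wells, from CellTiter-Glo luminescence after 48 hours' treatment.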
TDP1 cell CPT: DT40-hTDP1 cell growth loss with CPT. chicken DT40 Tdp1-/-;hTDP1 cells + 20 nM CPT, ATP luminescence, 48 h. Potency, µM (series often up to 46.2 µM), actives largely listed as inhibitors. hit rate 12% among 420,000. AID 686979; also: nearly all actives have a fitted effect of over 55% in size
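Cell growth measured by CellTiter-Glo luminescence after a minimum 48 h, 37 C compound exposure with 20 nM CPT in Tdp1-knockout DT40 cells stably expressing hTDP1, seeded 400/well; qHTS titration format.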
TGFb SMAD3 inh: TGF-b pathway inhibition | HepG2 CAGA-GFP TGF-b/SMAD3 reporter, GFP fluorescence, 18 h; TGF-beta stimulated, 500 pg/mL final | Potency, µM (top dose mostly 46.1 µM), actives largely listed as inhibitors | hit rate 1.2% among 410,000 | AID 588855; also: nearly all actives have a fitted effect of over 65% in size
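GFP signal (ex488/em500-530) from TGF-beta-stimulated HEPG2 CAGA-GFP cells, 500 pg/mL final, 18 h at 37 degrees C in DMEM plus 1% FBS, normalized to unstimulated and DMSO-stimulated controls.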
HepG2 viability: HepG2 cytotoxicity, counter-screen for TGF-b inhibitors; hit rate 0.76% among 410,000; Potency, µM (highest dose often 46.1 µM), hits mostly cytotoxic; AID 588856; HepG2 CAGA-GFP viability, ATP luminescence, 18 h
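CellTiter-Glo luminescence gave cytotoxicity after 18 hours at 37 degrees C. The cells were HepG2 CAGA-GFP in 1% FBS DMEM, stimulated with 500 pg/mL TGF-beta after compound addition. %Activity was normalised to no-cell wells (complete cell-killing) and DMSO (no toxicity), and curves were fitted and classified.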
Hits are given with their value; 0 = inactive; ? = inconclusive; - = no result shown; [ ] = another dose, or the depositor's remark. Calls follow the shape of the dose curve; as a rule, active = well fitted curve in the direction sought with a large enough effect; inconclusive = small, poorly fitted or top-dose-only effect, or another doubt; inactive = no such curve, though single readings can be large; an effect the other way counts as inactive or inconclusive.

SMILES | HT1080 IDH1KD tx | DT40 TDP1 no CPT | HT1080-NT tox | TDP1 cell CPT | TGFb SMAD3 inh | HepG2 viability
O=C(c1nc2ncccn2n1)N1CCOc2ccc(C(O)C(c3ccccc3)c3ccccc3)cc2C1 (configuration not stated) | - | 0 | - | ? | - | -
N#CC(C#N)=C(Nc1ccc(F)cc1)SCc1cccc(Br)c1 | 18µM | 2.3µM | 9.2µM | 2.9µM | 1.6µM | 0
CCCc1cc(=O)[nH]c(SCC(=O)Nc2cc(S(=O)(=O)N3CCCCC3)ccc2C)n1 | 15µM | 0 | 10µM | 0 | ? | 16µM
COc1cc(/C=N/Nc2ncc(C(F)(F)F)cc2Cl)cc(OC)c1O | 0 | ? | 0 | ? | 0 | 0
CN(C(=O)CCN1C(=O)c2ccccc2C1=O)c1ccccc1 | 0 | 0 | 0 | 0 | 0 | 0
Cc1ccc(S(=O)(=O)N2CCCCC2)cc1C(=O)OC(C)C(=O)NCC1CCCCC1 (configuration not stated) | 0 | 18µM | 0 | ? | ? | 0
O=C(Nc1ccc(Cl)cc1F)c1cnc2sc(N3CCOCC3)nn2c1=O | - | 0 | - | 0 | 0 | 0
O=C(NCC1CCCO1)C(c1ccc(F)cc1)N(C(=O)Cn1nnc(-c2ccc(F)cc2)n1)c1cccc(O)c1 (configuration not stated) | 0 | 9.2µM | 0 | ? | 0 | 0
O=C(COc1ncnc2ccccc12)c1ccc2c(c1)OCCO2 | 0 | ? | 0 | 0 | 0 | 0
O=C(NCc1ccc(F)cc1)c1ccc(CS(=O)(=O)c2ccc(Cl)cc2)o1 | - | 16µM | - | ? | ? | 0
Cc1ccc(CNS(=O)(=O)c2c(C(=O)N3CCC(C)CC3)c(C)n(C)c2C)cc1 | - | 0 | - | 0 | 0 | 0
Cc1ccc2sc(N(CCCN(C)C)C(=O)c3ccc(S(=O)(=O)N4CCOCC4)cc3)nc2c1C | 0 | ? | 0 | ? | 0 | 0
COc1ccc(-n2nnnc2S(=O)(=O)Cc2ccc(C(=O)O)cc2)cc1 | 7.94µM | 16.4µM | 14.1µM | 14.6µM | 0 | 0
CCCn1c(SCC(=O)N2CCN(c3ccc(OC)cc3)CC2)nc2c1c(=O)n(C)c(=O)n2C | 0 | 16.4µM | 0 | 18.4µM | ? | 0
COc1ccccc1N1CCN(C(CNC(=O)C(=O)NCCCN(C)C)c2cccnc2)CC1 (configuration not stated) | - | 0 | - | 0 | 0 | 0
COC(=O)c1ccccc1NC(=O)CN(c1ccc(Cl)cc1)S(=O)(=O)c1ccc(OC)cc1 | - | 9.2µM | - | 21µM | 0 | 0
Cc1ccc(-n2c(O)c(/C=N/Nc3ccc(S(=O)(=O)N4CCOCC4)cc3[N+](=O)[O-])c3ccccc3c2=O)c(C)c1 | ? | 11.6µM | 11.6µM | 20.6µM | ? | 0
CC(=O)NC(CC(=O)OC(C)C(=O)Nc1ncc(Cl)cc1Cl)c1ccccc1 (configuration not stated) | 0 | 0 | 0 | 0 | 0 | 0
COCCOC(=O)c1c(C)oc2ccc(O)c(CN3CCC(C)CC3)c12 | 0[9.24 µM] | 0 | 0 | 0 | 0 | 0
COC(=O)c1ccc(CNC(=O)COC(=O)/C=C/c2cccc(OC)c2)cc1 | 0 | 0 | 0 | ? | 0 | 0
COCCNC(=O)c1cccc(-n2c(C)nc3cccnc32)c1 | - | 0 | - | 0 | 0 | 0
Cc1nn(Cc2c(Cl)cccc2Cl)c(C)c1NC(=O)c1cn(-c2ccccc2)nc1-c1ccccc1 | 4.1µM | 4.6µM | 3.7µM | 6.5µM | 0 | 0
CSc1ccc(C2NC(=O)c3ccccc3N2)cc1 (configuration not stated) | 9.2µM | 16µM | 18µM | 10µM | 0 | 0
O=C(NCc1ccccc1)C1Cc2c(-c3ccc4c(c3)OCO4)ccnc2O1 (configuration not stated) | 0.411µM | 0.731µM | ? | 0.581µM | 0 | 0
Cc1cccc(N2CCN(C(=O)NCc3noc4ccccc34)CC2)c1C | - | ? | - | ? | 0 | 0
COc1cc(C(=O)OCC(=O)NC2CCCCCC2)ccc1OCC(C)C | 0 | 3.3µM | 0 | ? | ? | 0
CCCCCCCCCCCCCC(=O)OCC(COP(=O)([O-])OCC[N+](C)(C)C)OC(=O)CCCCCCCCCCCCC (configuration not stated) | - | 0 | - | 0 | - | -
COc1ccc(C(C)NCCC(c2ccc(OC(C)C)cc2)c2ccccc2OC)cc1 (configuration not stated) | ? | 5.8µM | 14.6µM | 5.8µM | 11.2µM | 12.6µM
